The source of these data is ChEMBL document CHEMBL1961873, “Compounds: GSK PKIS; Assays: Nanosyn kinase panel” (2012).

By inhibition is commonly meant the drop in the measured response relative to a control, in per cent.

One experiment deals with Serine/threonine-protein kinase Nek6 (Homo sapiens) (UniProt Q9HC98). As to conditions: at 1 µM.
Sequence of Serine/threonine-protein kinase Nek6 (Homo sapiens) (Q9HC98 whole entry): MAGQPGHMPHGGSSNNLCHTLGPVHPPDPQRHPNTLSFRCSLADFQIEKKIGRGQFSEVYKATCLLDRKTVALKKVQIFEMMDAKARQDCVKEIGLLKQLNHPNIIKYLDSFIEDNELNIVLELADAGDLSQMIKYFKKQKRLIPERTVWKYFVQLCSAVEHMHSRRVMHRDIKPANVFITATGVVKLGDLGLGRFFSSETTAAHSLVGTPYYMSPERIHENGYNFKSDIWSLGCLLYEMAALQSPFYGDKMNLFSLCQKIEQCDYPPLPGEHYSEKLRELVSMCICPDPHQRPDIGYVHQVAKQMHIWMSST
As for `CN1CCN(CCCNc2nc3ccc(Oc4ccc(NC(=O)Nc5cc(C(F)(F)F)ccc5F)cc4)cc3[nH]2)CC1`, the inhibition was -2.03%.

Consider `NS(=O)(=O)c1ccc(N/N=C2\C(=O)Nc3ccc(-c4cnco4)cc32)cc1`, for which the inhibition was 1.55%.

Turning to `O=C1Nc2ccccc2/C1=C/Nc1ccc(-n2cncn2)cc1`, the inhibition came out at 7.54%.

Regarding `Cc1nnc(-c2ccc(C)c(-c3ccc(C(=O)NCc4ccc(Cl)cc4)cc3)c2)o1`, the inhibition was determined as 5.29%.

For `CN(C)CCCNc1nccc(-c2c(-c3ccc(F)cc3)nn3cc(C(F)(F)F)ccc23)n1`, the inhibition was -1.46%.

`COc1ccc2ncn(-c3cc(O[C@H](C)c4ccccc4Cl)c(C(N)=O)s3)c2c1`: the inhibition came to 0.34%.

In the case of `CCS(=O)(=O)c1ccc(OC)c(Nc2ncc(-c3cccc(-c4ccccc4F)c3)o2)c1`, the inhibition is -2.09%.

As for `O=C(Nc1n[nH]c2cc(-c3ccccc3)ccc12)C1CC1`, the inhibition is -0.52%.

For `COc1ccc(-c2ccc3c(NC(=O)C4CC4)n[nH]c3n2)cc1`, the inhibition was 3.26%.

On to `COc1cc(Nc2ncc3c(C)nc(-c4cccc(C(F)(F)F)c4)n3n2)cc(OC)c1OC`, for which the inhibition stood at 9.1%.

Consider `Cc1ccc(NC(=O)c2ccoc2)cc1-c1ccc(C(=O)NCC2CC2)cc1`, for which the inhibition stood at 0.14%.

Turning to `Fc1ccc(-c2nc3n(c2-c2ccncc2)CCS3)cc1`, the inhibition was 0.72%.

Regarding `NS(=O)(=O)c1ccc(N/N=C2\C(=O)Nc3ccc(C(=O)NCCCn4ccnc4)cc32)cc1`, the inhibition is 3.62%.

In the case of `CCN(CC)Cc1ccc(Nc2nccc(-c3cnn4ncccc34)n2)cc1`, the inhibition was -0.16%.

For the molecule `NC(=O)c1cc(-c2ccc(F)cc2)cc(-c2ccncc2)c1N`, the inhibition is 6.66%.

As to `Nc1nccc(-c2c(-c3ccc(F)cc3)ncn2C2CCC(O)CC2)n1` (stereo not drawn), the inhibition is -1.66%.

In the case of `CCc1ccc(Oc2nccc(-c3c(-c4ccc(F)cc4)ncn3C3CCNCC3)n2)cc1`, the inhibition was determined as 0.8%.

For `C#Cc1cccc(Nc2ncnc3ccc(OCCCCNCCS(C)(=O)=O)cc23)c1`, the inhibition was determined as 3.84%.

Turning to `NC(=O)c1ccc(Oc2nccc(-c3c(-c4ccc(F)cc4)ncn3C3CCNCC3)n2)cc1`, the inhibition was found to be 1.67%.

Take `COC(=O)Nc1nc2ccc(Sc3ccc(NC(=O)Nc4cc(C(F)(F)F)ccc4F)cc3)cc2[nH]1`: the inhibition was -0.98%.

With `CCC(=O)Nc1ccc(C)c(-c2ccc(C(=O)NCC3CC3)cc2)c1`, the inhibition amounted to 0.12%.

Take `COc1cccc(-n2cnc3c(N/N=C/c4ccncc4)ncnc32)c1`: the inhibition was found to be 2.69%.

Turning to `Cc1ccc(C(=O)NC2CCC2)cc1-c1ccc(C(=O)NCC2CC2)cc1`, the inhibition was 1.33%.

`c1ccc(-c2n[nH]cc2-c2ccnc(-c3ccc(OCCN4CCOCC4)cc3)c2)nc1`: the inhibition was -2.27%.

For the molecule `O=C1NC(=O)C(c2cccc(Cl)c2)=C1Nc1ccc(Cl)c(C(=O)O)c1`, the inhibition worked out at 5.19%.

Take `C[C@@H](Oc1cc(-n2cnc3ccc(OC4CCN(C)CC4)cc32)sc1C(N)=O)c1ccccc1Cl`: the inhibition was found to be 2.21%.

In the case of `CS(=O)(=O)CCNCc1ccc(-c2ccc3ncnc(Nc4ccc(OCc5ccccc5)c(Br)c4)c3c2)o1`, the inhibition is 3.89%.

For `COc1cc(N2CCN(C(C)C)CC2)ccc1Nc1nc(Nc2ccc(F)cc2C(=O)NC[C@@H](O)CO)c2cc[nH]c2n1`, the inhibition was found to be 3.84%.

In the case of `Clc1ccc(CNc2nccc(-c3cnn4ncccc34)n2)cc1`, the inhibition is -1.91%.

As to `COc1cc(Nc2ncc(-c3ccccc3)o2)cc(OC)c1OC`, the inhibition is -3.53%.

On to `O=C(Nc1n[nH]c2nc(-c3ccc(O)cc3)c(Br)cc12)C1CC1`, for which the inhibition is 15.2%.

With `Fc1ccc(-c2ncn(C3CCNCC3)c2-c2ccnc(Oc3ccc4c(c3)OCO4)n2)cc1`, the inhibition was determined as 1.67%.

As for `NC(=O)c1cc(-c2ccncc2)cc(-c2ccccc2)c1N`, the inhibition is -0.35%.

In the case of `Fc1ccc(-c2ncn(C3CCNCC3)c2-c2ccnc(Oc3ccc(Oc4ccccc4)cc3)n2)cc1`, the inhibition came out at 2.86%.

In another experiment the target is Serine/threonine-protein kinase Nek7 (Homo sapiens) (UniProt Q8TDX7). As to conditions: at 0.1 µM.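 Note: figures are averaged percent inhibition of NEK7 kinase.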
Sequence of Serine/threonine-protein kinase Nek7 (Homo sapiens) (Q8TDX7 whole entry, looked up): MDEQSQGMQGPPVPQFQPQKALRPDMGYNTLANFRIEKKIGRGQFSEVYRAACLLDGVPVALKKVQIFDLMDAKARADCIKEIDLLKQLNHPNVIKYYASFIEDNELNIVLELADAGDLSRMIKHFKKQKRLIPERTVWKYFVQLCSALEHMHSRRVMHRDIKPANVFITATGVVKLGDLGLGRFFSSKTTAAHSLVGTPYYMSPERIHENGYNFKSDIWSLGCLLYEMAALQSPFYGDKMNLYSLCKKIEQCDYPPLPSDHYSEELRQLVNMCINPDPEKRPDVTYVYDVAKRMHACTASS
Turning to `CN1CCN(CCCNc2nc3ccc(Oc4ccc(NC(=O)Nc5cc(C(F)(F)F)ccc5F)cc4)cc3[nH]2)CC1`, the inhibition was 3.61%.

Regarding `NS(=O)(=O)c1ccc(N/N=C2\C(=O)Nc3ccc(-c4cnco4)cc32)cc1`, the inhibition was determined as 2.6%.

In the case of `O=C1Nc2ccccc2/C1=C/Nc1ccc(-n2cncn2)cc1`, the inhibition is 5.44%.

For the molecule `Cc1nnc(-c2ccc(C)c(-c3ccc(C(=O)NCc4ccc(Cl)cc4)cc3)c2)o1`, the inhibition came out at 5.57%.

On to `CN(C)CCCNc1nccc(-c2c(-c3ccc(F)cc3)nn3cc(C(F)(F)F)ccc23)n1`, for which the inhibition was found to be 2.85%.

Take `COc1ccc2ncn(-c3cc(O[C@H](C)c4ccccc4Cl)c(C(N)=O)s3)c2c1`: the inhibition stood at 3.12%.

Regarding `CCS(=O)(=O)c1ccc(OC)c(Nc2ncc(-c3cccc(-c4ccccc4F)c3)o2)c1`, the inhibition was found to be 1.63%.

For the molecule `O=C(Nc1n[nH]c2cc(-c3ccccc3)ccc12)C1CC1`, the inhibition worked out at 5.67%.

Consider `COc1ccc(-c2ccc3c(NC(=O)C4CC4)n[nH]c3n2)cc1`, for which the inhibition was 2.52%.

Take `COc1cc(Nc2ncc3c(C)nc(-c4cccc(C(F)(F)F)c4)n3n2)cc(OC)c1OC`: the inhibition worked out at 5.91%.

For `Cc1ccc(NC(=O)c2ccoc2)cc1-c1ccc(C(=O)NCC2CC2)cc1`, the inhibition was found to be 0.66%.

Regarding `Fc1ccc(-c2nc3n(c2-c2ccncc2)CCS3)cc1`, the inhibition was determined as 5.52%.

As for `NS(=O)(=O)c1ccc(N/N=C2\C(=O)Nc3ccc(C(=O)NCCCn4ccnc4)cc32)cc1`, the inhibition came to 6.31%.

Consider `CCN(CC)Cc1ccc(Nc2nccc(-c3cnn4ncccc34)n2)cc1`, for which the inhibition turned out to be 3.37%.

Take `NC(=O)c1cc(-c2ccc(F)cc2)cc(-c2ccncc2)c1N`: the inhibition is 6.78%.

`Nc1nccc(-c2c(-c3ccc(F)cc3)ncn2C2CCC(O)CC2)n1` (stereo not drawn): the inhibition is -2.24%.

With `CCc1ccc(Oc2nccc(-c3c(-c4ccc(F)cc4)ncn3C3CCNCC3)n2)cc1`, the inhibition worked out at 2.65%.

As for `C#Cc1cccc(Nc2ncnc3ccc(OCCCCNCCS(C)(=O)=O)cc23)c1`, the inhibition is 4.76%.

On to `NC(=O)c1ccc(Oc2nccc(-c3c(-c4ccc(F)cc4)ncn3C3CCNCC3)n2)cc1`, for which the inhibition worked out at 3.46%.

`COC(=O)Nc1nc2ccc(Sc3ccc(NC(=O)Nc4cc(C(F)(F)F)ccc4F)cc3)cc2[nH]1`: the inhibition is -0.35%.

In the case of `CCC(=O)Nc1ccc(C)c(-c2ccc(C(=O)NCC3CC3)cc2)c1`, the inhibition turned out to be 3.13%.

For `COc1cccc(-n2cnc3c(N/N=C/c4ccncc4)ncnc32)c1`, the inhibition is -0.81%.

As for `Cc1ccc(C(=O)NC2CCC2)cc1-c1ccc(C(=O)NCC2CC2)cc1`, the inhibition was found to be 3.14%.

`c1ccc(-c2n[nH]cc2-c2ccnc(-c3ccc(OCCN4CCOCC4)cc3)c2)nc1`: the inhibition was -5.33%.

For the molecule `O=C1NC(=O)C(c2cccc(Cl)c2)=C1Nc1ccc(Cl)c(C(=O)O)c1`, the inhibition was found to be 2.65%.

For `C[C@@H](Oc1cc(-n2cnc3ccc(OC4CCN(C)CC4)cc32)sc1C(N)=O)c1ccccc1Cl`, the inhibition turned out to be 3.24%.

For `CS(=O)(=O)CCNCc1ccc(-c2ccc3ncnc(Nc4ccc(OCc5ccccc5)c(Br)c4)c3c2)o1`, the inhibition amounted to 3.08%.

Turning to `COc1cc(N2CCN(C(C)C)CC2)ccc1Nc1nc(Nc2ccc(F)cc2C(=O)NC[C@@H](O)CO)c2cc[nH]c2n1`, the inhibition came to 5.49%.

On to `Clc1ccc(CNc2nccc(-c3cnn4ncccc34)n2)cc1`, for which the inhibition is -2.2%.

Regarding `COc1cc(Nc2ncc(-c3ccccc3)o2)cc(OC)c1OC`, the inhibition is -3.32%.

`O=C(Nc1n[nH]c2nc(-c3ccc(O)cc3)c(Br)cc12)C1CC1`: the inhibition was determined as 13.2%.

Consider `Fc1ccc(-c2ncn(C3CCNCC3)c2-c2ccnc(Oc3ccc4c(c3)OCO4)n2)cc1`, for which the inhibition stood at 2.69%.

For the molecule `NC(=O)c1cc(-c2ccncc2)cc(-c2ccccc2)c1N`, the inhibition was found to be 4.53%.

Turning to `Fc1ccc(-c2ncn(C3CCNCC3)c2-c2ccnc(Oc3ccc(Oc4ccccc4)cc3)n2)cc1`, the inhibition was 3.94%.
